Of roughly 7,900 targets only a part is listed; those with a hit were picked by preference. About 0.6% of all pairs of compound and target were hits. Unmarked numbers belong to inactive results.
Assays:
Experiment in all cases: log2 fold change, soluble protein after heating vs DMSO (PISA); higher = thermal stabilisation; K562 cells, 10 uM, 30 min; active = over 0.2 and 3.5 SD of the protein, either way, in both replicates (recomputed)
erlotinib = compound: C#Cc1cccc(Nc2ncnc3cc(OCCOC)c(OCCOC)cc23)c1 [erlotinib]
Method in brief: (§1)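 Values are thermal stability changes relative to control samples and are taken from duplicates. They are stated as log2 fold changes. Before quantification by TMTpro 16plex LC-MS/MS with equalised channel sums, K562 cells at 2×10^6 cells/mL were treated with 10 μM compound for 30 min, heated in aliquots for 3 min across 48°C-58°C, pooled, extracted in PBS with 0.5% NP-40 at 4°C, and centrifuged at 21,000xg for 90 min to give the soluble supernatant.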

[1] = compound: C/C(=N\NC(=O)C1=CC(=CC=C1)S(=O)(=O)N2CCOCC2)/C3=C(C=CC(=C3)Cl)O
Method in brief: as §1

[2] = compound: C1=CC(=C(C=C1Cl)C2=NC3=NC=CN=C3C(=N2)NC4=CC=NC=C4)F
Method in brief: as §1

[3] = compound: C1=CC(=CC=C1C2=NC3=C(N2)C=C(C=C3)C(=O)N)OC4=CC=C(C=C4)Cl
Method in brief: as §1

[4] = compound: C1=CC2=C(C=CC(=C2)/C=C\3/C(=O)NC(=NCC4=CC=CS4)S3)N=C1
Method in brief: as §1

[5] = compound: C1=CC2=NC=CN=C2C=C1/C=C/3\C(=O)NC(=O)S3
Method in brief: as §1

[6] = compound: C1=CC=C(C=C1)C2=NC(=C(N2)C3=CC=NC=C3)C4=CC(=C(C=C4)Cl)O
Method in brief: as §1

[7] = compound: C1=CC=C2C(=C1)C3=NNC4=CC=CC(=C43)C2=O
Method in brief: as §1

[8] = compound: C1CCN(C1)C(=O)NC2=CC=CC(=C2)NC3=NC=C(C(=N3)NCCC4=CN=CN4)Br
Method in brief: as §1

[9] = compound: C1CN(CCC1(CC2=CC=C(C=C2)Cl)N)C3=NC=NC4=C3C=CN4
Method in brief: as §1

IRAK-1-4 Inhibitor I = compound: C1COCCN1CCN2C3=CC=CC=C3N=C2NC(=O)C4=CC(=CC=C4)[N+](=O)[O-] [IRAK-1-4 Inhibitor I]
Method in brief: as §1

ibrutinib = compound: C=CC(=O)N1CCC[C@@H](n2nc(-c3ccc(Oc4ccccc4)cc3)c3c(N)ncnc32)C1 [ibrutinib]
Method in brief: as §1

[10] = compound: CC(=O)c1cnc2ccc(-c3cc(Cl)c(O)c(Cl)c3)nc2c1N[C@H]1CC[C@H](CN(C)C)CC1
Method in brief: as §1

ralimetinib = compound: CC(C)(C)Cn1c(N)nc2ccc(-c3[nH]c(C(C)(C)C)nc3-c3ccc(F)cc3)nc21 [ralimetinib]
Method in brief: as §1

[11] = compound: CC(C)(O)CC(=O)NCCn1ccc2ncnc(Nc3ccc(Oc4cccc(C(F)(F)F)c4)c(Cl)c3)c21
Method in brief: as §1

[12] = compound: CC(C)C1=C2N=C(C=C(N2N=C1)NCC3=CC=CC=C3)NCCCCCCN
Method in brief: as §1

[13] = compound: CC(C)C[C@@H](C=O)NC(=O)[C@H](CC(C)C)NC(=O)[C@H](CC(C)C)NC(=O)OCc1ccccc1
Method in brief: as §1

pinometostat = compound: CC(C)N(C[C@H]1O[C@@H](n2cnc3c(N)ncnc32)[C@H](O)[C@@H]1O)[C@H]1C[C@@H](CCc2nc3cc(C(C)(C)C)ccc3[nH]2)C1 [pinometostat]
Method in brief: as §1

[14] = compound: CC1=C(C(CC(=O)N1)C2=CC=C(C=C2)C(F)(F)F)C(=O)NC3=C(C=C4C(=C3)C=NN4)F
Method in brief: as §1

[15] = compound: CC1=C(C2=C(C=C1)C(=O)C3=CC=CC=C3N2CCCN)C
Method in brief: as §1

Chain of UniProt Q9BPX6 (Q9BPX6 whole entry, looked up): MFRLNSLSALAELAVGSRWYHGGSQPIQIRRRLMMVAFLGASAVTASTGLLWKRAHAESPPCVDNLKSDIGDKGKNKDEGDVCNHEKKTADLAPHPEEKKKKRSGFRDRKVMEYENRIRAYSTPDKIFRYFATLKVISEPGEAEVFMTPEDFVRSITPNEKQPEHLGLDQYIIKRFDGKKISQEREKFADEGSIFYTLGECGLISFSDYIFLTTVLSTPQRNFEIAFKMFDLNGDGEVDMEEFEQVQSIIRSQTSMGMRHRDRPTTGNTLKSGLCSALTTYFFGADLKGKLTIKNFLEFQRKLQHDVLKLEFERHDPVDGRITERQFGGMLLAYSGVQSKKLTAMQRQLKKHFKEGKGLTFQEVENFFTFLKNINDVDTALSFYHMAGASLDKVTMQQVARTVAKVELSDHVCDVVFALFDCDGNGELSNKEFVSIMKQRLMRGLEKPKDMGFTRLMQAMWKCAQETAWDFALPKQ
Chain of UniProt Q9UGP4 (Q9UGP4 whole entry, looked up): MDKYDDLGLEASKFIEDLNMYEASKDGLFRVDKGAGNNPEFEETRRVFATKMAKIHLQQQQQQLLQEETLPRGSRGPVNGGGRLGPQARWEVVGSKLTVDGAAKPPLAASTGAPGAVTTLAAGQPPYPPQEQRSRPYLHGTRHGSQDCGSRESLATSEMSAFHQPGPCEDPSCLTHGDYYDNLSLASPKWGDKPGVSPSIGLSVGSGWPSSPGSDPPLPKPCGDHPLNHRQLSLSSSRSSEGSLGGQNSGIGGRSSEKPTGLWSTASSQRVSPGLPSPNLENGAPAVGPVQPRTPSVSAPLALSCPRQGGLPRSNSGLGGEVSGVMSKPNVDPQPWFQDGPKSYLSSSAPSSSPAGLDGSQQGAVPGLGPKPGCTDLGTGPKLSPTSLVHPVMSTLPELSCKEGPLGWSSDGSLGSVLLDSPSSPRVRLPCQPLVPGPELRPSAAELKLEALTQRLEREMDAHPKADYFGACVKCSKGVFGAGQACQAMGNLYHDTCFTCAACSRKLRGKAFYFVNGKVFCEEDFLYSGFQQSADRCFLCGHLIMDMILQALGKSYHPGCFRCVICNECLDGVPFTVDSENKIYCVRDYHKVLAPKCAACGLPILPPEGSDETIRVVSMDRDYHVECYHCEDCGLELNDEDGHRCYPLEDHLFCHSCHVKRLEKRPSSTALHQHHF
Chain of UniProt Q9UPY8 (Q9UPY8 whole entry, looked up): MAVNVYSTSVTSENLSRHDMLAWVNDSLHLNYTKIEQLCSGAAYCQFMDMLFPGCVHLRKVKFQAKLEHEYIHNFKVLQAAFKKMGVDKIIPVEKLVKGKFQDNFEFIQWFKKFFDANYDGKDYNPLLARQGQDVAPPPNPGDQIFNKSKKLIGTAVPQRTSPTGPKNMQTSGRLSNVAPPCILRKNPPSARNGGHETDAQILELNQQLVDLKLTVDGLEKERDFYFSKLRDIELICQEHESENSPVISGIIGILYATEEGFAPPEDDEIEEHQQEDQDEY
Chain of UniProt Q96LU5 (Q96LU5 whole entry, looked up): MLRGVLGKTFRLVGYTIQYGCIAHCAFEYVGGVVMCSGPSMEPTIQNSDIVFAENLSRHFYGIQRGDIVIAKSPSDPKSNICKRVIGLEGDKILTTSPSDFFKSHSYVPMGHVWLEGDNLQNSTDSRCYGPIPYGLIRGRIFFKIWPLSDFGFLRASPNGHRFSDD
Chain of UniProt O43318 (O43318 whole entry, looked up): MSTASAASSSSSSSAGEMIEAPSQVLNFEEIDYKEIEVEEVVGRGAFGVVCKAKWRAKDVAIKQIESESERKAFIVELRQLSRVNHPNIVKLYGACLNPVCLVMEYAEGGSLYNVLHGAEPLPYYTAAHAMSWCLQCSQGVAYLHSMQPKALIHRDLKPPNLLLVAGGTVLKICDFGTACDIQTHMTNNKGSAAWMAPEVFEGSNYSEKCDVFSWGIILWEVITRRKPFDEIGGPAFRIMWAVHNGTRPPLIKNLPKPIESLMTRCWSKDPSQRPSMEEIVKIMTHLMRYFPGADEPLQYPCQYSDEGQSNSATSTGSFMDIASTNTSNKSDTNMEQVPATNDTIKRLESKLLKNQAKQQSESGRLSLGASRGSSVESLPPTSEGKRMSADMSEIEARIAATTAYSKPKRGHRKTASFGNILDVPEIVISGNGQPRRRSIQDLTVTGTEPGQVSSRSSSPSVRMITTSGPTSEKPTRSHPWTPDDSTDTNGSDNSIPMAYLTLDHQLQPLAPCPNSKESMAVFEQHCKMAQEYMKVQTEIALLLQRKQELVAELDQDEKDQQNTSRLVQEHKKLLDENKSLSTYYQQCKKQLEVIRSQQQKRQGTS
Chain of UniProt P13473 (P13473 whole entry, looked up): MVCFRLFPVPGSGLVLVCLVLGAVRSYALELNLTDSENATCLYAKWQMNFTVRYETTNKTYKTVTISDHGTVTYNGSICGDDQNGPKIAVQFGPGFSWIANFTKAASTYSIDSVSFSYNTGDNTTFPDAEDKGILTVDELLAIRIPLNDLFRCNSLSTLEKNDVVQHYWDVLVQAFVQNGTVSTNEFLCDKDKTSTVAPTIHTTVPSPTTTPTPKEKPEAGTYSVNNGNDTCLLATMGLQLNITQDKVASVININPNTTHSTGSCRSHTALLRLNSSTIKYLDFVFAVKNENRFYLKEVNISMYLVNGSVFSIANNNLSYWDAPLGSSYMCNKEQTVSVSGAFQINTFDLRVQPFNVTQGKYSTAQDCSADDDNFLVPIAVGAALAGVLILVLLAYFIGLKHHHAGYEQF
Chain of UniProt Q07820 (Q07820 whole entry, looked up): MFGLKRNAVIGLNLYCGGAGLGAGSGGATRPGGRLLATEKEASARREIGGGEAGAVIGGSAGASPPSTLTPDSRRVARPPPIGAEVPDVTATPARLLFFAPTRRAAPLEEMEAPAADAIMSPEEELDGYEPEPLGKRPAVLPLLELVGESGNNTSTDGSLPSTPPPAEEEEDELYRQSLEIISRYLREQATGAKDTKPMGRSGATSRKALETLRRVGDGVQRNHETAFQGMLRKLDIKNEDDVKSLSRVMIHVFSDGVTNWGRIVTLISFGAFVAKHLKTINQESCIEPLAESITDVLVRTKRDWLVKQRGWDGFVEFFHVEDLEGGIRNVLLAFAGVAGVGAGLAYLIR
Chain of UniProt Q14145 (Q14145 whole entry, looked up): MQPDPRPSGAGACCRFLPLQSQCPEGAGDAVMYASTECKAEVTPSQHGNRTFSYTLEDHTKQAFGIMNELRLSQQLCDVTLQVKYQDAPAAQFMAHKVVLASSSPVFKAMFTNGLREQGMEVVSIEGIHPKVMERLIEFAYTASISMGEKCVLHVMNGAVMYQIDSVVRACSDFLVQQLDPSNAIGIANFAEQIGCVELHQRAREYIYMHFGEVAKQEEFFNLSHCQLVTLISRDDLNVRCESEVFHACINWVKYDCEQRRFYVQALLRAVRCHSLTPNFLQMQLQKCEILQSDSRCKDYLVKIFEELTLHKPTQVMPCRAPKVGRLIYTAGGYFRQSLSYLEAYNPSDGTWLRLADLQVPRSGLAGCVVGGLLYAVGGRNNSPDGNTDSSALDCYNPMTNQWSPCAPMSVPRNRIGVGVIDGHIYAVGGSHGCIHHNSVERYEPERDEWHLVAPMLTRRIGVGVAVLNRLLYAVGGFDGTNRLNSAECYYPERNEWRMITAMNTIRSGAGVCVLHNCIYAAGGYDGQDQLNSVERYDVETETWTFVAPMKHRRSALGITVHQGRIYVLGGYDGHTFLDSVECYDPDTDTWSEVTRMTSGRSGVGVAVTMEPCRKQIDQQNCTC
Chain of UniProt A8MWY0 (A8MWY0 whole entry, looked up): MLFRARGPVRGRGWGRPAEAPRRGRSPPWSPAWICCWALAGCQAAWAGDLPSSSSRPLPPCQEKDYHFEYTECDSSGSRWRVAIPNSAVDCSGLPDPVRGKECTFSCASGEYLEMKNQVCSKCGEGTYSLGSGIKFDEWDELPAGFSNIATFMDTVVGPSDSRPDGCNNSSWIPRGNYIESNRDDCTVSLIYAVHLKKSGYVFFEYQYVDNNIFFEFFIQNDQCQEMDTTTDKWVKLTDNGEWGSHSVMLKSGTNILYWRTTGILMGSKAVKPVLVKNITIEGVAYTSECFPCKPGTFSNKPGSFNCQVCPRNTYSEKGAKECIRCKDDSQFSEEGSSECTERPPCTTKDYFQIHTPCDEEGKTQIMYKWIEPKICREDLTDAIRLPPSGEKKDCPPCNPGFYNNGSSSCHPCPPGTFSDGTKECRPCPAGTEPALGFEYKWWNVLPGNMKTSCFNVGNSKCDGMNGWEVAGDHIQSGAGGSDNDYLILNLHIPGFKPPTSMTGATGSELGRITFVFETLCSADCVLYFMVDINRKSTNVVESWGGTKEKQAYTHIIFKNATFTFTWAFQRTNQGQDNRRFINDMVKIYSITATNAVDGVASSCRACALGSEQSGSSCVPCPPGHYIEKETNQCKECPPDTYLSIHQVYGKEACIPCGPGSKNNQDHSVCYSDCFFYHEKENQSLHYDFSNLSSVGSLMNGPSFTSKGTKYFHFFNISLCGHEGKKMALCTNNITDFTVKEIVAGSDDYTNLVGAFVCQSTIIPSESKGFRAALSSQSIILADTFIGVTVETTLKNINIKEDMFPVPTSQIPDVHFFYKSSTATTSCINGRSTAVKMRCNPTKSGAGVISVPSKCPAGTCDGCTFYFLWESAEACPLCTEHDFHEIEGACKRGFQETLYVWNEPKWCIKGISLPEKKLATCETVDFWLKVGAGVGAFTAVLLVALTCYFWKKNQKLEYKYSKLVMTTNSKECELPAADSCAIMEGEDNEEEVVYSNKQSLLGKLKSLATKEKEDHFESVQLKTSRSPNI
Chain of UniProt P01116 (P01116 whole entry, looked up): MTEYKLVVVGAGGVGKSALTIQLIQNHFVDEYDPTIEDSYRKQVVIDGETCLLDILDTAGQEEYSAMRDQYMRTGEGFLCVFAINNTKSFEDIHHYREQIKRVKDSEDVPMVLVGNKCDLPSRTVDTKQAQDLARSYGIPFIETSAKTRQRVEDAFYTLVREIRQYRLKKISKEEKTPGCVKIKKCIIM

Row | Target | log2 fold change (erlotinib) | log2 fold change [1] | log2 fold change [2] | log2 fold change [3] | log2 fold change [4] | log2 fold change [5] | log2 fold change [6] | log2 fold change [7] | log2 fold change [8] | log2 fold change [9] | log2 fold change (IRAK-1-4 Inhibitor I) | log2 fold change (ibrutinib) | log2 fold change [10] | log2 fold change (ralimetinib) | log2 fold change [11] | log2 fold change [12] | log2 fold change [13] | log2 fold change (pinometostat) | log2 fold change [14] | log2 fold change [15]
1 | LAMP2 (UniProt P13473) | 0.035 | 0 | 0.088 | 0.031 | 0.002 | 0.101 | -0.013 | -0.01 | -0.013 | 0.039 | 0.063 | 0.042 | -0.083 | -0.12 | -0.007 | -0.033 | 0.004 | -0.077 | -0.139 | 0.066
2 | MAPRE3 (UniProt Q9UPY8) | -0.039 | 0.252 (active) | 0.076 | 0.003 | -0.013 | 0.042 | -0.05 | 0 | 0.035 | -0.01 | 0.027 | -0.044 | -0.003 | -0.142 | -0.049 | -0.079 | -0.033 | 0.019 | 0.01 | -0.029
3 | MAP3K7 (UniProt O43318) | 0.078 | 0.009 | -0.067 | -0.091 | 0.034 | -0.031 | -0.016 | 0.113 | -0.005 | -0.168 | -0.123 | -0.061 | -0.075 | 0.035 | -0.207 | -0.159 | 0.05 | 0.102 | 0.024 | 0.006
4 | MICU1 isoform 3 (UniProt Q9BPX6) | -0.02 | -0.026 | -0.022 | 0.002 | -0.009 | 0.007 | -0.054 | 0.008 | 0.013 | -0.015 | 0 | -0.009 | -0.025 | 0.007 | -0.016 | -0.285 (active) | 0.08 | 0.076 | 0.067 | 0.09
5 | KEAP1 (UniProt Q14145) | -0.015 | -0.031 | 0.025 | -0.021 | 0.025 | 0.159 | -0.098 | 0.023 | -0.045 | -0.034 | 0.008 | -0.085 | 0.022 | 0.074 | -0.07 | -0.233 (active) | 0.023 | 0.109 | -0.017 | 0.028
6 | KIAA1324L (UniProt A8MWY0) | 0.036 | -0.077 | 0.003 | 0.05 | 0.092 | -0.068 | 0.003 | -0.042 | -0.03 | 0.064 | 0.027 | -0.056 | -0.052 | -0.024 | -0.038 | 0.024 | 0 | -0.008 | 0.034 | -0.037
7 | MCL1 (UniProt Q07820) | -0.225 | 0 | -0.037 | -0.01 | -0.057 | 0.027 | -0.121 | -0.161 | -0.039 | 0 | 0.052 | 0.095 | -0.036 | 0.175 | -0.054 | -0.234 | 0.295 | -0.186 | 0.091 | -0.117
8 | LMNB2 (UniProt Q03252) | 0.027 | 0.062 | 0.001 | 0.025 | -0.042 | 0.099 | -0.066 | -0.186 | -0.167 | 0.001 | -0.026 | -0.017 | -0.214 (active) | -0.018 | 0.052 | -0.093 | 0.03 | 0.011 | -0.013 | -0.022
9 | LSS (UniProt P48449) | 0.293 | 0.073 | -0.029 | 0.051 | 0.128 | 0.069 | -0.005 | 0.081 | 0.005 | 0.089 | -0.119 | -0.087 | -0.084 | 0.147 | 0.099 | 0.199 | 0.077 | -0.116 | -0.022 | -0.195
10 | MED1 (UniProt Q15648) | -0.022 | -0.011 | -0.118 | -0.001 | 0.04 | 0.043 | -0.03 | -0.043 | 0.016 | -0.025 | -0.049 | 0.002 | -0.28 (active) | 0.032 | -0.008 | -0.106 | 0.033 | 0.189 | 0.019 | 0.027
11 | MARK2 (UniProt E9PC69) | 0.12 | 0.091 | 0.043 | -0.042 | 0.115 | -0.1 | -0.014 | -0.756 (active) | -0.227 | -0.126 | -0.156 | -0.047 | -2.09 (active) | 0.031 | -0.047 | -0.581 | 0.049 | 0.078 | 0.077 | 0.034
12 | KPNA4 (UniProt O00629) | 0.016 | 0.023 | 0.037 | 0.023 | 0.005 | 0.03 | 0.027 | -0.024 | 0.003 | 0.003 | 0.008 | -0.016 | -0.057 | -0.048 | 0.028 | -0.063 | -0.02 | -0.001 | 0.041 | -0.347 (active)
13 | LIMD1 (UniProt Q9UGP4) | 0.017 | 0.058 | 0.062 | -0.019 | -0.01 | 0.077 | 0.013 | 0.006 | -0.045 | 0.042 | 0.03 | 0.033 | -0.008 | 0.035 | -0.035 | 0.044 | -0.072 | 0.016 | 0.003 | -0.032
14 | IMMP1L (UniProt Q96LU5) | 0.053 | -0.018 | 0.01 | -0.017 | 0.104 | -0.022 | -0.084 | -0.046 | 0.041 | 0.013 | 0.006 | 0.043 | 0.002 | 0.031 | 0.03 | 0.026 | 0.112 | -0.033 | 0.06 | 0.199
15 | KRAS isoform 2 (UniProt P01116) | -0.035 | -0.011 | 0.006 | 0.029 | 0.005 | 0.019 | 0.002 | -0.03 | 0.045 | -0.084 | 0.045 | -0.035 | -0.07 | 0.02 | 0.101 | 0.099 | 0.241 (active) | 0.014 | 0.001 | 0.072
16 | LARP7 isoform 3 (UniProt Q4G0J3) | 0.01 | 0.119 | 0.022 | 0.034 | 0.06 | 0.023 | 0.025 | -0.055 | -0.052 | 0.045 | -0.061 | 0.031 | 0.063 | 0.111 | 0.021 | -0.246 | -0.057 | 0.05 | -0.063 | -0.383 (active)
